Screens (PubChem BioAssay)
Compounds with a hit are over-represented: about 6.3% of the library has one in this group of screens.
RORgamma inh: blocks mouse ROR gamma transcriptional activity | P51450 | Drosophila S2 Gal4-RORgamma UAS-luciferase reporter, 20 h | Potency, µM (titrated, usually from 53.6 µM), inactives show top-dose activity change, negative = inhibition, usual class: inhibitors | 310,000 tested, 5.4% active | AID 2551; further: on the % scale 0 is the no-effect control and ±100 the full control effect; nearly all actives have a fitted effect of over 60% in size
Target sequence (P51450 whole entry, looked up, the tested form may be a part): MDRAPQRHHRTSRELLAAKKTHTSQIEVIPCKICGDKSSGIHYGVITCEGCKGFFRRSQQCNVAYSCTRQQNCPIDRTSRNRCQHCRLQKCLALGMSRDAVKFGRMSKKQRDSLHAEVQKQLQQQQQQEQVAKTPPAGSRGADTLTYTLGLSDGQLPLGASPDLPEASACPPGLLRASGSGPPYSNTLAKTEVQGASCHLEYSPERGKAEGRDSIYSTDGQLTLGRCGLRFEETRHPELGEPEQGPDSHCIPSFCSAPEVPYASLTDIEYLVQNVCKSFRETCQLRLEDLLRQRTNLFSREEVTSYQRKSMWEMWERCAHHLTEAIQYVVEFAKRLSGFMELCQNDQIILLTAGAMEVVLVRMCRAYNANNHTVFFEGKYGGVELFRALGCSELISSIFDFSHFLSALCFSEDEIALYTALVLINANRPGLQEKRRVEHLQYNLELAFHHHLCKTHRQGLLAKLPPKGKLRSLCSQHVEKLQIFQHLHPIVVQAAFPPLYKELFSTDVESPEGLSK
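Drosophila S2 cells stably expressing Gal4-DBD/mouse RORγ fusion under metallothionein promoter plus UAS-luciferase; compound 1 h, then 700 uM CuSO4 induction for 20 h at ambient temperature; inhibition read as reduced luminescence.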
VP16 counter: Gal4-VP16 reporter inhibition counter-screen | 310,000 tested, 3.5% active | Drosophila S2 Gal4-VP16 UAS-luciferase, luminescence, 20 h | Potency, µM (series often up to 53.6 µM), without a hit: at the top dose activity, negative = inhibition, usual class: inhibitors;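 further: Gal4-VP16 expression switched on by copper sulfate through the metallothionein promoter; on the % scale 0 is the no-effect control and ±100 the full control effect; nearly all actives have a fitted effect of over 50% in size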
ATXN viability: viability counter-screen for ATXN expression inhibitors | S2 cells (HEK-293 line with an ATXN2-luciferase reporter) viability, CellTiter-Fluor protease fluorescence, 24 h | Potency, µM (series often up to 56.7 µM), hits mostly cytotoxic | 400,000 tested, 0.49% active | AID 651635; further: nearly all actives have a fitted effect of over 40% in size
TGFb SMAD3 inh: blocks TGF-b signaling; 410,000 tested, 1.2% active; AID 588855; Potency, µM (series often up to 46.1 µM), inactives show at the highest dose activity, negative = inhibition, actives largely listed as inhibitors; HepG2 CAGA-GFP TGF-b/SMAD3 reporter, GFP fluorescence, 18 h; TGF-beta stimulated, 500 pg/mL final; further: on the % scale 0 is the no-effect control and ±100 the full control effect; nearly all actives have a fitted effect of over 65% in size
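TGF-beta reporter screen: HEPG2 CAGA-GFP, 1% FBS, 500 pg/mL TGF-beta final, 18 h; per-cell GFP summed per well; curves fitted and categorized by class.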
ATXN2 expr inh: ATXN2 expression inhibition; 360,000 tested, 0.72% active; Potency, µM (titrated, usually from 57 µM), for inactives: at the highest dose activity change, negative = inhibition, actives largely listed as inhibitors; HEK-293 ATXN2-luciferase reporter, luminescence, 24 h; further: on the % scale 0 is the no-effect control and ±100 the full control effect; nearly all actives have a fitted effect of over 55% in size
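qHTS (up to 57 uM final) was run with 24 h compound exposure of reporter cells at 37 °C. Each well was multiplexed: SteadyGlo luminescence measured ATXN2-luciferase expression after a fluorogenic Gly-Phe-AFC viability readout (25 uM final).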
HepG2 viability: counter-screen for TGF-b inhibitors: cytotoxicity in HepG2 cells. HepG2 CAGA-GFP viability, ATP luminescence, 18 h. Potency, µM (series often up to 46.1 µM), for inactives: at the top dose activity change, negative = cytotoxicity, usual class: cytotoxic. 410,000 tested, 0.76% active. AID 588856
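CellTiter-Glo luminescence gave cytotoxicity after 18 hours at 37 degrees C. The cells were HepG2 CAGA-GFP in 1% FBS DMEM, stimulated with 500 pg/mL TGF-beta after compound addition. %Activity was normalised to no-cell wells (complete cell-killing) and DMSO (no toxicity), and curves were fitted and classified.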
* hit, by the source's call; i = inactive; ? = inconclusive; . = no result shown; [ ] = dose if it differs, or a comment. The call rests on the fitted dose curve; in most records, active means well fitted curve in the direction sought with a large enough effect; inconclusive means small, poorly fitted or top-dose-only effect, or another doubt; inactive means no such curve, though single readings can be large; an effect the other way counts as inactive or inconclusive. Potency means the concentration at half of the fitted maximal effect.

SMILES	RORgamma inh	VP16 counter	ATXN viability	TGFb SMAD3 inh	ATXN2 expr inh	HepG2 viability
COc1ccc(C2CC(c3cccc(Br)c3)=NN2c2ccc(S(N)(=O)=O)cc2)cc1 (centres undefined)	.	.	.	?	?	-117%
CCCc1nc2c(=O)n(C)c(=O)nc-2n(C)n1	1.4µM*	2.8µM*	.	1.1µM*	4.2µM*	1.1µM*
O=C(Cn1sc2ccccc2c1=O)Nc1ccc(Cl)cc1	.	.	?	11µM*	-20%	-57%
Nc1nc2ccc(S(=O)(=O)N3CCCCC3)cc2s1	13µM*	?	?	-30%	?	-31%
NC(=S)N=Nc1c(O)n(CCCl)c2ccccc12	1µM*	3.2µM*	i	-28%	-23%	-20%
O=C(NC(=S)NNC(=O)c1ccccc1O)c1ccc([N+](=O)[O-])cc1	2%	4%	i	12%	.	-15%
Cc1cc(C)nc(N/N=C/c2ccccc2OCc2ccccc2)n1	8.9µM*	?	?	?	-19%	-43%
CCCCC(CC)COCCCN (centres undefined)	18%	6%	.	.	.	.
CCOCCCNC(=O)C1CCC(CNS(=O)(=O)c2ccc(NC(C)=O)cc2)CC1 (centres undefined)	.	.	.	0%	.	6%
COc1ccc(/C=C/C(=O)NC(=S)NNC(=O)c2cccnc2)cc1	-3%[10 µM]	-43%	i	-21%	-2%	-43%
COc1ccc(S(=O)(=O)N2CCOC2CNC(=O)C(=O)NCCc2ccc(OC)c(OC)c2)cc1 (centres undefined)	?	?	?	?	-13%	-17%
Cc1ccccc1OCCn1cc(C(=S)N2CCCC2)c2ccccc21	.	.	i	-2%	-7%	-11%
CN(C)S(=O)(=O)c1ccc(C(=O)NCCN2C(=O)S/C(=C\c3cccnc3)C2=O)cc1	-6%	2%	?	10%	0%	-42%
O=C(Cn1c(=O)n(CC2CCCO2)c(=O)c2ccccc21)Nc1ccc(F)cc1F (centres undefined)	.	.	?	8%	-16%	2%
COc1ccc(CN(C)C[C@H]2OCCCC[C@@H](C)Oc3ccc(NC(=O)c4ccccc4)cc3C(=O)N([C@H](C)CO)C[C@@H]2C)cc1	.	.	i	-18%	2%	-78%
Cc1cc(C(=O)NC2CC(C)(C)Cc3c2cnn3-c2cccc(F)c2)nn1C (centres undefined)	14%	1%	i	10%	9%	-16%
CCOc1cccc(C2C(C(=O)c3ccc(C)o3)=C(O)C(=O)N2c2nnc(C)s2)c1 (centres undefined)	.	.	?	-7%	2%	3%
Cn1c(NCc2ccncc2)nc2cc(-c3ccsc3)sc2c1=O	.	.	i	?	1%	1%
Nc1ccc2c(c1)C(=O)N(c1ccc3ccccc3c1)C2=O	.	.	.	-4%	.	-15%
CC(=O)N[C@@H](C)C(=O)NCC1Cc2cc(C)cc(-c3cnccn3)c2O1 (some centres undefined)	.	.	i	.	.	.
Cc1ccc(F)cc1CNC(=O)c1cc(COc2ccc3ncccc3c2)on1	?	11µM*	i	-4%	?	-18%
CC(=O)CSc1cc(-c2ccccc2)nc2ncnn12	2.5µM*	16µM*	i	-11%	-8%	-3%
CCc1ccc(NC2=CC(=O)C(=O)c3ccccc32)cc1	.	.	?	2µM*	?	2.8µM*
O=C(CCS(=O)(=O)c1ccccc1)Nc1nc(-c2ccccn2)cs1	.	.	?	?	-22%	-24%
COc1ccc2c(Cl)c(C(=O)N/N=C/c3ccc4c(c3)OCO4)sc2c1	1.1µM*	0%	?	-2%	?	-37%
O=C(CN1c2ccccc2Sc2ccccc21)NNC(=S)Nc1ccc(Cl)cc1Cl	13µM*	?	i	?	-11%	-61%
